In PubChem BioAssay AID1159580 (chemical genetic matrix, 2015):
Among all 5,500 compounds or so, about 2,000 (36%) were called active. Roughly 18% stayed inconclusive and do not appear here. Cut-off read from the data, not from the text of the source: active = normalized growth mostly below about 0.91 (no sharp cut-off); inconclusive = no clear call, values can overlap the other calls; inactive = mostly above about 0.92. This is one part of the list.

Assay: chemical genetic growth profiling, strain panel (AID 1159580);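 note: tested at 20 µM; growth read once vehicle control cultures reached saturation at 30 °C; 1 = growth at the plate median or of vehicle wells; lower values mean less growth of the strain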
Conditions: S. cerevisiae deletion strains, growth OD

Measured: normalized growth

CC(C)[C@@]1(NC(=O)[C@@H]2C=C3c4cccc5[nH]cc(c45)C[C@H]3N(C)C2)O[C@@]2(O)[C@@H]3CCCN3C(=O)[C@H](Cc3ccccc3)N2C1=O
inactive: locus YAL040C, strain CLN3, hits give low values 0.989 | locus YCL061C, strain MRC1 (second series), hits give low values 0.996 | locus YDR363W, strain ESC2, hits give low values 0.993 | locus YER002W, strain NOP16, hits give low values 0.998 | locus YMR263W, strain SAP30, hits give low values 0.999 | locus YMR307W, strain GAS1, hits give low values 0.982 | locus YNL153C, strain GIM3, hits give low values 0.99 | locus YNL175C, strain NOP13, hits give low values 1.01 | locus YNL197C, strain WHI3, hits give low values 1 | locus YNL224C, strain SQS1, hits give low values 0.972 | locus YOR083W, strain WHI5 (second series), hits give low values 1.04 | locus YPL055C, strain LGE1, hits give low values 0.99 | locus YPL241C, strain CIN2, hits give low values 0.998
